Only some compounds are listed: those with a hit (about 1.2% of all), similar ones and a draw of the others.
GSH bead fluor: compound fluorescence on glutathione beads, profiling panel, artefact control, biophysical, 488/530 nm, flow cytometry; GSH beads flow cytometry, compound fluorescence 488/530 nm; hits give high values; fluorescence (KMESF) at 10 µM; actives 0.25% (n = 190,000); in the data active = fluorescence above about 89;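 also: glutathione beads carrying GST-tagged Bcl family fusion proteins plus one bare bead set; values are compound well signal with DMSO vehicle wells as background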
RGS7-Gao: RGS7-Galphao binding modulators, primary screen, biochemical, multiplexed bead flow cytometry. binding response (% of control), % at 10 µM. actives lie on both sides. AID 1439, 2008. Guanine nucleotide-binding protein G(o) subunit alpha (Homo sapiens), P09471. actives 0.35% (n = 220,000); in the data active = binding response below about 49% or above about 150%; inconclusive = no clear call, values can overlap the other calls; inactive = in between;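 also: fluorescent Galphao held in activated GDP-AlF4 state binding bead-coupled RGS7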
Target sequence (P09471 whole entry, looked up): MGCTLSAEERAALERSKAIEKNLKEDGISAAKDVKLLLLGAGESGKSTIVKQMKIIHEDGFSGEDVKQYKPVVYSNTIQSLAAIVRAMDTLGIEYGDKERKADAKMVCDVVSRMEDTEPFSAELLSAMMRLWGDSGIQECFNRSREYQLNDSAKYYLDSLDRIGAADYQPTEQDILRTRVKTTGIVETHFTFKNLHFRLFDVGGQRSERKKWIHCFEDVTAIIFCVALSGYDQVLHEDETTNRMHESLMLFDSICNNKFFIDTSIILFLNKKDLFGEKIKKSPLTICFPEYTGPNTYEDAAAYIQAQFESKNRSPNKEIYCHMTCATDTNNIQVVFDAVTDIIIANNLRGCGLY
RGS16-Gao HTS: modulators of RGS16 binding to Galphao, primary screen, biochemical, human proteins, multiplexed bead flow cytometry. Regulator of G-protein signaling 16 (Homo sapiens) + Guanine nucleotide-binding protein …. bead-based flow cytometry RGS16-Galphao binding, fluorescence; actives lie on both sides. binding response (% of control), % at 10 µM. actives 0.38% (n = 220,000). AID 1441, 2008;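 also: Galphao activated by GDP with aluminum fluoride before binding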
Target sequence (O15492 whole entry, looked up): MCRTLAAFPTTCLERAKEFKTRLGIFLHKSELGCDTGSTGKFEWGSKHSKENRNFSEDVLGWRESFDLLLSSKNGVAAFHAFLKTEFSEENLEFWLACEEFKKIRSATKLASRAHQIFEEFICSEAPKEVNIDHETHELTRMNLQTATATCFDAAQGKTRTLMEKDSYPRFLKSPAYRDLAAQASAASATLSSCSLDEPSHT
Target sequence (P09471 whole entry, looked up): as the sequence (P09471 whole entry, looked up) above
Avidin bead fluor: green autofluorescence of compounds with avidin beads – biophysical, 488/530 nm, flow cytometry, artefact control, profiling panel. actives 0.38% (n = 220,000). compound fluorescence 488/530 nm; hits give high values. fluorescence (KMESF) at 10 µM; in the data active = fluorescence above about 47
RGS8-Gao reg: RGS8-Galphao binding modulators, primary screen, biochemical, multiplexed bead flow cytometry | actives lie on both sides | response (percent of control binding), % at 10 µM | actives 0.34% (n = 220,000) | AID 1423, 2008; in the data active = response below about 60% or above about 140%; inactive = in between;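 also: Galphao activated as the GDP aluminium fluoride complex binding bead-coupled RGS8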
RGS4-Gao reg: modulators of RGS4 binding to Galphao, primary screen, biochemical, multiplexed bead flow cytometry; Guanine nucleotide-binding protein G(o) subunit alpha (Homo sapiens), P09471; actives lie on both sides; binding response (% of control), % at 10 µM; actives 0.33% (n = 220,000); AID 1415, 2008; in the data active = binding response below about 49% or above about 150%; inactive = in between;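 also: fluorescent Galphao activated with aluminum fluoride binding bead-coupled RGS4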
RGS4-Gao HTS: modulators of RGS–Galpha-o binding, primary screen, biochemical, multiplexed beads, flow cytometry, RGS4/7/8/16/19 | RGS4–Galpha-o binding response, % at 10 µM | multiplexed bead flow cytometry | actives 99% (n = 1,600) | shares compounds with RGS16-Gao HTS;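 also: fluorescently labeled Galpha-o bound to GDP with aluminium fluoride binding biotinylated RGS beads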
Biotin-avidin: disruption of biotin probe capture by avidin, counter-screen for RGS protein interaction modulators, biochemical, flow cytometry, bead-based. 1,700 tested, under 10 active. AID 1783, 2009. streptavidin beads, fluorescein-biotin binding. inhibition, % at 10 µM. shares compounds with RGS16-Gao HTS;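 active = inhibition above 50%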;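 also: median green fluorescence of gated singlet beads compared with DMSO control wells; 0% = DMSO wells and 100% = complete loss of bead fluorescence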
RGS8-Gao confirm: RGS8-Galphao binding modulators, confirmation, biochemical, multiplexed bead flow cytometry, single concentration. shares compounds with RGS16-Gao HTS. bead-based flow cytometry RGS8-Galphao binding, fluorescence; actives lie on both sides. binding response (% of control), % at 10 µM. actives 3% (n = 1,700); in the data active = binding response below about 72% or above about 130%; inactive = in between;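 also: Galphao activated as GDP AlF4 complex before binding bead RGS8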
RGS7-Gao single: RGS7-Galphao binding modulators, confirmation, biochemical, multiplexed bead flow cytometry, single concentration; shares compounds with RGS16-Gao HTS; bead-based flow cytometry RGS7-Galphao binding; actives lie on both sides; response (percent of control binding), % at 10 µM; actives 7.8% (n = 1,700); in the data active = response below about 75% or above about 130%; inactive = in between;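 also: fluorescent Galphao activated with GDP and aluminum fluoride binding bead-coupled RGS7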
RGS16-Gao single: modulators of RGS16-Galphao protein binding, confirmation, biochemical, single concentration, multiplexed bead flow cytometry | shares compounds with RGS16-Gao HTS | bead-based flow cytometry; actives lie on both sides | response (% of control binding), % at 10 µM | actives 4% (n = 1,700); in the data active = response below about 74% or above about 130%; inactive = in between;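 also: Galphao activated as the GDP aluminium fluoride complex binding bead-coupled RGS16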
RGS4-Gao confirm: modulators of RGS4-Galphao protein binding, confirmation, biochemical, single concentration, multiplexed bead flow cytometry; shares compounds with RGS16-Gao HTS; actives lie on both sides; binding response (% of control), % at 10 µM; actives 4% (n = 1,700); in the data active = binding response below about 74% or above about 130%; inactive = in between
RGS19-Gao conf: regulators of RGS19-Galphao binding, confirmation, biochemical, single point, multiplexed bead flow cytometry | shares compounds with RGS16-Gao HTS | bead-based flow cytometry RGS19-Galphao binding; actives lie on both sides | response (percent of control binding), % at 10 µM | actives 5% (n = 1,700) | AID 1841, 2009; in the data active = response below about 50% or above about 160%; inactive = in between;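 also: 100% = no compound control and 0% = blank background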
Numbers without * were called inactive; i = inactive; u = inconclusive; x = no result shown; [ ] = dose if it differs, or a comment. Unless noted, no rule for the calls is given here.

SMILES	GSH bead fluor	RGS7-Gao	RGS16-Gao HTS	Avidin bead fluor	RGS8-Gao reg	RGS4-Gao reg	RGS4-Gao HTS	Biotin-avidin	RGS8-Gao confirm	RGS7-Gao single	RGS16-Gao single	RGS4-Gao confirm	RGS19-Gao conf
COc1ccc(S(=O)(=O)Nc2cc(Sc3ncn[nH]3)c(O)c3ccccc23)cc1	28	77	11*	2	61	72	72*	x	x	x	x	x	x
COc1ccc2c(C)cc(SCc3c(C)noc3C)nc2c1	27	117	345	18	154*[activator]	114	114*	x	x	x	x	x	x
COc1ccccc1NC(=O)CC(c1ccc(OC(C)C)cc1)c1ccccc1OC (stereo unspecified)	19	107	102	7	104	104	x	x	x	x	x	x	x
CCCCn1c(-c2csc(C(C)C)c2)n[nH]c1=S	5	100	38	2	76	99	x	-1	102	109	104	102	101
N#Cc1c(-c2ccccc2)nc(N2CCCCCC2)[nH]c1=O	52	88	15*	3	82	86	86*	0	101	104	104	103	95
COc1ccc(Nc2c([N+](=O)[O-])ccc3c2=NC2(CCCCC2)N=3)cc1	11	97	100	3	101	98	x	x	x	x	x	x	x
O=c1c2ccccc2c2ccccc2c(=O)n1Cc1ccco1	19	102	108	34	103	101	x	x	x	x	x	x	x
COc1ccc(N(CC(=O)Nc2cc(C)on2)S(=O)(=O)c2cc(C)ccc2C)cc1	25	99	93	26	97	100	x	x	x	x	x	x	x
CCc1nc(SCc2cccnc2)[nH]c(=O)c1C	9	105	309*[activator]	13	124	108	108*	1	92	91	91	92	68
CC1CCCC(NC(=O)COC(=O)c2sc3ccccc3c2Cl)C1C (stereo unspecified)	11	-6.9*	0.2*	-5	9.4*	4.5*	x	-1	99	96	100	100	98
CC1CCCN(Cc2nc(Cc3ccccc3Cl)no2)C1 (stereo unspecified)	15	97	98	1	100	96	x	x	x	x	x	x	x
Cc1ccccc1CN(CC1CCC(C(=O)O)CC1)C(=S)Nc1ccccc1F (stereo unspecified)	15	94	95	6	102	103	x	x	x	x	x	x	x
O=C(NCc1ccco1)c1ccc(S(=O)(=O)N2CCCc3ccccc32)cc1	43	89	-44*	0	77	80	80*	x	x	x	x	x	x
O=C(NC1CCCCC1)C(c1cc2c(cc1[N+](=O)[O-])OCO2)N1CCCCC1 (stereo unspecified)	19	101	96	5	101	99	x	x	x	x	x	x	x
COc1ccc(/C=C/C(O)=C(\C#N)c2nnc(N3CCOCC3)n2-c2ccccc2)cc1OC	15	u	102	11	101	100	x	x	x	x	x	x	x
CCN(CC)c1ccc2cc(-c3nnc(-c4ccccc4)o3)c(=O)oc2c1	34	99	96	8	99	96	x	x	x	x	x	x	x
CCOC(=O)c1sc(NC(=O)c2cc(-c3ccccc3)nc3ccccc23)c(C#N)c1C	14	131	61	23	82	87	x	x	x	x	x	x	x
Cc1ccc(Sc2c(O)c3ccccc3n(C)c2=O)cc1	12	91	14*	1	68	99	99*	0	103	107	105	109	96
CCOC(=O)c1cccc(-n2c(-c3ccc(OC)cc3)nc3nc4ccccc4nc32)c1	15	179*[activator]	101	124*	98	108	108*	0	96	103	100	101	90
CN(C)/C=C/C(=C\C(=O)C(F)(F)F)Nc1ccc(C(F)(F)F)cc1	15	113	92	13	96	93	x	x	x	x	x	x	x
Cc1cc(N2CCC(C)CC2)nc(-c2ccccc2O)n1	x	u	99	7	99	102	x	x	x	x	x	x	x
COc1ccc(OC)c2c1C(=O)C(Cl)=C(Cl)C2=O	x	u	-14*	0	45*	58	58*	x	x	x	x	x	x
O=C(c1ccc(S(=O)(=O)NCc2ccco2)cc1)N1CCN(Cc2ccc3c(c2)OCO3)CC1	13	120	336	8	158*[activator]	122	122*	-1	100	97	100	98	101
NNc1nc2ccc(F)cc2s1	9	89	0.3*	8	78	92	92*	3	101	94	102	100	108
COc1ccc(C2C(C(=O)O)c3ccccc3C(=O)N2Cc2ccco2)cc1 (stereo unspecified)	x	u	100	6	102	105	x	x	x	x	x	x	x
CC1(C)OC(=O)C(=Cc2ccc(-c3ccc(S(N)(=O)=O)cc3)o2)C(=O)O1	65	94	94	6	83	95	x	-2	72*	88	95	93	50*
Nc1cccnc1Sc1ccc([N+](=O)[O-])cn1	8	5.8*	-30	-2	5.6*	4.3*	x	-2	91	131*[activator]	94	105	95
Cn1c(SCC(=O)N/N=C/C=C\c2ccccc2[N+](=O)[O-])nc2ccccc21	5	93	23*	1	73	89	89*	i	105	106	104	106	103
